About 7,900 targets were measured; listed, in parts, are those with a hit and a random draw of the rest. About 0.6% of all pairs of compound and target were hits. Unmarked numbers belong to inactive results.
Tests used:
Test in all cases: log2 fold change, soluble protein after heating vs DMSO (PISA); higher = thermal stabilisation; K562 cells, 10 uM, 30 min; active = over 0.2 and 3.5 SD of the protein, either way, in both replicates (recomputed)
[1] = compound: NC(=O)Nc1cc(-c2cccc(F)c2)sc1C(=O)N[C@H]1CCCNC1
Procedure, shortened: (§1)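 K562 cells at 2×10^6 cells/mL were treated for 30 min with 10 μM compound, and aliquots were heated for 3 min over 48°C-58°C before pooling. Extraction used PBS with 0.5% NP-40 at 4°C, and soluble protein was the supernatant after 21,000xg for 90 min, measured by TMTpro 16plex LC-MS/MS with channel sums equalised. Thermal stability values, relative to control samples and from duplicates, are log2 fold changes.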

[2] = compound: NC(=O)c1cnc(N[C@@H]2CCCC[C@@H]2N)nc1Nc1cccc(-n2nccn2)c1
Procedure, shortened: as §1

[3] = compound: NC1(c2ccc(-c3nc4ccn5c(=O)[nH]nc5c4cc3-c3ccccc3)cc2)CCC1
Procedure, shortened: as §1

[4] = compound: NCC(=O)Nc1ccc(-n2nc(C(F)(F)F)cc2-c2ccc3c(ccc4ccccc43)c2)cc1
Procedure, shortened: as §1

entinostat = compound: Nc1ccccc1NC(=O)c1ccc(CNC(=O)OCc2cccnc2)cc1 [entinostat]
Procedure, shortened: as §1

vorinostat = compound: O=C(CCCCCCC(=O)Nc1ccccc1)NO [vorinostat]
Procedure, shortened: as §1

citarinostat = compound: O=C(CCCCCCNC(=O)c1cnc(N(c2ccccc2)c2ccccc2Cl)nc1)NO [citarinostat]
Procedure, shortened: as §1

silmitasertib = compound: O=C(O)c1ccc2c(c1)nc(Nc1cccc(Cl)c1)c1ccncc12 [silmitasertib]
Procedure, shortened: as §1

[5] = compound: O=C1NC(=O)C(c2cnc3ccccn23)=C1c1cn2c3c(cc(F)cc13)CN(C(=O)N1CCCCC1)CC2
Procedure, shortened: as §1

[6] = compound: c1cc(OCCN2CCCCC2)cc(-c2n[nH]c3ccc(-c4nnc[nH]4)cc23)c1
Procedure, shortened: as §1

entospletinib = compound: c1cn2cc(-c3ccc4cn[nH]c4c3)nc(Nc3ccc(N4CCOCC4)cc3)c2n1 [entospletinib]
Procedure, shortened: as §1

Chain of UniProt Q9H4A4 (Q9H4A4 whole entry, looked up): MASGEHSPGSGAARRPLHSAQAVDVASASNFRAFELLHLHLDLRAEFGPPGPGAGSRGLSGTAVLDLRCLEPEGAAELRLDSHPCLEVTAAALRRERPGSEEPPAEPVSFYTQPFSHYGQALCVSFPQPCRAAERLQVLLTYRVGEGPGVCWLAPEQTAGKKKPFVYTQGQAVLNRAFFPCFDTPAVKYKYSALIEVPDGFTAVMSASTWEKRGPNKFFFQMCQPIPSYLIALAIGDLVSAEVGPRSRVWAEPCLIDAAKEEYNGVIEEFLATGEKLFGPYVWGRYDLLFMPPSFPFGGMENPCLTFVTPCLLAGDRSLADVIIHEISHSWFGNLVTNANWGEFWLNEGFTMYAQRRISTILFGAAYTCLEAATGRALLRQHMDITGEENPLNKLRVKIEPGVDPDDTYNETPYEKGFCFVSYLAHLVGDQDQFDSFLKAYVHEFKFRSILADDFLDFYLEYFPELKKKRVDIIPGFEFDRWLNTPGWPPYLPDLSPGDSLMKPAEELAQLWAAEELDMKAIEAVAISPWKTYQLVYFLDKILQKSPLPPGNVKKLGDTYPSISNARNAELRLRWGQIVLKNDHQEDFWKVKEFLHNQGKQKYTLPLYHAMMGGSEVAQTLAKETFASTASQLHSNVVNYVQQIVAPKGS
Chain of UniProt P35244 (P35244 whole entry, looked up): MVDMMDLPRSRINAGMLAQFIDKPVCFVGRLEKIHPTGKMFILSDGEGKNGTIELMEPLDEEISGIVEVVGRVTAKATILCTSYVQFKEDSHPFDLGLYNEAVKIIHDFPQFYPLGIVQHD
Chain of UniProt Q99590 (Q99590 whole entry, looked up): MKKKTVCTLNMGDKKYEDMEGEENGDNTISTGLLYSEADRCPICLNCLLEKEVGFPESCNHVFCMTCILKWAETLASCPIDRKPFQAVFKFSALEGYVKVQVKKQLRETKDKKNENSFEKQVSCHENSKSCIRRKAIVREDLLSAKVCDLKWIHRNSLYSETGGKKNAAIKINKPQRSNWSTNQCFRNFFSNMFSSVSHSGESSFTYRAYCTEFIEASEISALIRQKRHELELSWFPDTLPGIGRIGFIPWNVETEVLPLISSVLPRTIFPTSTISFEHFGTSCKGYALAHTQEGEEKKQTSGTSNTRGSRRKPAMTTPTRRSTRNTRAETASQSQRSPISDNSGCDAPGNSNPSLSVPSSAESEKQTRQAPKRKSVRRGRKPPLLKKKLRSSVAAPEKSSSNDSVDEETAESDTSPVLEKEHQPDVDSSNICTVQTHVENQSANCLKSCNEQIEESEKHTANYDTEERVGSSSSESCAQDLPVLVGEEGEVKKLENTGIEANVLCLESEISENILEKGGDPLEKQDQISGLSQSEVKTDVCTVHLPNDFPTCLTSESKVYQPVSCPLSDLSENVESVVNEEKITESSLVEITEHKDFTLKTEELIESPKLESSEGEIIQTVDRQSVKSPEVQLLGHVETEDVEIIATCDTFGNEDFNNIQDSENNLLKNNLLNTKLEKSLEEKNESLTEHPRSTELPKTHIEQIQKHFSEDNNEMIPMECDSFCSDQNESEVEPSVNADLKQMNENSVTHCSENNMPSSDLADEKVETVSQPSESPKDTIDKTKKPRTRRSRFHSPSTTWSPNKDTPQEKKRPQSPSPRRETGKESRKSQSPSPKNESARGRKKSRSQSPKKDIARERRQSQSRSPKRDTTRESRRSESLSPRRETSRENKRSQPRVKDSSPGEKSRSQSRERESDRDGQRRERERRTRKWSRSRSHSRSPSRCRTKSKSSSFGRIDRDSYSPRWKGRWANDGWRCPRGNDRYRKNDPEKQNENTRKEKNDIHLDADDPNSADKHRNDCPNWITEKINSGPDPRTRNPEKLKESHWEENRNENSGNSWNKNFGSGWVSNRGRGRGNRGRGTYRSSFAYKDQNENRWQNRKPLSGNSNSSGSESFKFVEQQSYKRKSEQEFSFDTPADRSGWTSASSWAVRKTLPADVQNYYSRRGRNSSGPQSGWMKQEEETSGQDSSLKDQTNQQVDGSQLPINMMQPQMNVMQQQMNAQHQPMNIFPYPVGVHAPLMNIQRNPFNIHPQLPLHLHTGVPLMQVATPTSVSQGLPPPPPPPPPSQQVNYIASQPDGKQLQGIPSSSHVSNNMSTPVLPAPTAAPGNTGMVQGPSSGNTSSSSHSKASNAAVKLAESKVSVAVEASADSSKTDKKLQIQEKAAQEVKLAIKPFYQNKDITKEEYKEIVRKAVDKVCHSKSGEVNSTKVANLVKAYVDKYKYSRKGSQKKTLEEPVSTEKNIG
Chain of UniProt Q8TC12 (Q8TC12 whole entry, looked up): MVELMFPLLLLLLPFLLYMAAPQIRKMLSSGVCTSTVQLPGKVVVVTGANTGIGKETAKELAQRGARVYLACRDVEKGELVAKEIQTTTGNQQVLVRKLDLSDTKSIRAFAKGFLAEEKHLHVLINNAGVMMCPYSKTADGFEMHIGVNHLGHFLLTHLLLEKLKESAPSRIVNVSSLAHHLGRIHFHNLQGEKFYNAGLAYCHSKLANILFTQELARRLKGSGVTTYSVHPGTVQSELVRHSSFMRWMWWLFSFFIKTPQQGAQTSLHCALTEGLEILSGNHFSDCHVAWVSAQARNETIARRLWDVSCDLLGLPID
Chain of UniProt Q96EV2 (Q96EV2 whole entry, looked up): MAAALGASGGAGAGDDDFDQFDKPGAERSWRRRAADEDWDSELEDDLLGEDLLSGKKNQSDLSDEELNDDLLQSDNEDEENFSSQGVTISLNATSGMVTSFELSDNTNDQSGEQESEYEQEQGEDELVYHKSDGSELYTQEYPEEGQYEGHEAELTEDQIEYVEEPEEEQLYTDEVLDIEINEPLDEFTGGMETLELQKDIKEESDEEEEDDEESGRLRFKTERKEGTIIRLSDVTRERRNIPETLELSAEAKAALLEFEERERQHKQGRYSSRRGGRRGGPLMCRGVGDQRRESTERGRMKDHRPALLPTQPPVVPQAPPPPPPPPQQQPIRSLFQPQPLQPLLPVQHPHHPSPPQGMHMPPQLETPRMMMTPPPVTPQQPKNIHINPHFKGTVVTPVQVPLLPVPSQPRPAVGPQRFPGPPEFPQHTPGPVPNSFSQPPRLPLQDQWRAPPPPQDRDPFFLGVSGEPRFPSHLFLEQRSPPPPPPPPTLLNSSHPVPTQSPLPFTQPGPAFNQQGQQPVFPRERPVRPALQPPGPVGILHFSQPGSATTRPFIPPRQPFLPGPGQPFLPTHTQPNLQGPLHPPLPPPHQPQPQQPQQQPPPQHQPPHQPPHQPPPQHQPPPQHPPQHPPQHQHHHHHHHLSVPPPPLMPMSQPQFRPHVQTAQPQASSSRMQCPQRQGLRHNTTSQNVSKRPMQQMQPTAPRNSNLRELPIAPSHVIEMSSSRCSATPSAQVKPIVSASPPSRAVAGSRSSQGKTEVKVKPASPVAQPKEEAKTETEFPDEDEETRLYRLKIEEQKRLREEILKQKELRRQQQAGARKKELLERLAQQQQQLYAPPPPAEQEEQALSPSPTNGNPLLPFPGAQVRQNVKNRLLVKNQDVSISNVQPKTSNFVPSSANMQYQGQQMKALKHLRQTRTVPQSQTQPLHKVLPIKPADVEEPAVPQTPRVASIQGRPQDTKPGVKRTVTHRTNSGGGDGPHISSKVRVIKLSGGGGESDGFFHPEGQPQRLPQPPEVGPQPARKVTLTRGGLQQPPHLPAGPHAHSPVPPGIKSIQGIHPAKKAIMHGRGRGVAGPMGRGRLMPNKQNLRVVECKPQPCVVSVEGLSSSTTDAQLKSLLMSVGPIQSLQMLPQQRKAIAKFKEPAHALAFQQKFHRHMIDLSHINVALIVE
Chain of UniProt O14730 (O14730 whole entry, looked up): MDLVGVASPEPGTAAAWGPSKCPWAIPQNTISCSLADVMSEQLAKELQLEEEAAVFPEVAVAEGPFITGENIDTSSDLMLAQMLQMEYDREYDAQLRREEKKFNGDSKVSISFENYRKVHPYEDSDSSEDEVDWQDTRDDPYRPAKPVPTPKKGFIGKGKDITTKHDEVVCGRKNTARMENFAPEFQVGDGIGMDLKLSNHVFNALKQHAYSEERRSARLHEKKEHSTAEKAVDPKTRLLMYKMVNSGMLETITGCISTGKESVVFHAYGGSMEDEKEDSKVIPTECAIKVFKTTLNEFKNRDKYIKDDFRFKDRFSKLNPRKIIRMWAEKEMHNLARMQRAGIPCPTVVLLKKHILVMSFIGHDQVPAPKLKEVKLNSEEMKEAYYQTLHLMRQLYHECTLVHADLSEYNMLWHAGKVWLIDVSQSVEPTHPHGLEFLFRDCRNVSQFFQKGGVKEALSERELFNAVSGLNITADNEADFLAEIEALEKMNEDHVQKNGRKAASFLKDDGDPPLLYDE
Chain of UniProt P63208 (P63208 whole entry, looked up): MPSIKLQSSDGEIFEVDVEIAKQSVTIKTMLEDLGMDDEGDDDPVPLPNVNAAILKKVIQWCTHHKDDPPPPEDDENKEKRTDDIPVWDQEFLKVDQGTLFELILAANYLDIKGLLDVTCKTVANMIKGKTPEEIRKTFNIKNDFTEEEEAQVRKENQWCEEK
Chain of UniProt Q8WWV3 (Q8WWV3 whole entry, looked up): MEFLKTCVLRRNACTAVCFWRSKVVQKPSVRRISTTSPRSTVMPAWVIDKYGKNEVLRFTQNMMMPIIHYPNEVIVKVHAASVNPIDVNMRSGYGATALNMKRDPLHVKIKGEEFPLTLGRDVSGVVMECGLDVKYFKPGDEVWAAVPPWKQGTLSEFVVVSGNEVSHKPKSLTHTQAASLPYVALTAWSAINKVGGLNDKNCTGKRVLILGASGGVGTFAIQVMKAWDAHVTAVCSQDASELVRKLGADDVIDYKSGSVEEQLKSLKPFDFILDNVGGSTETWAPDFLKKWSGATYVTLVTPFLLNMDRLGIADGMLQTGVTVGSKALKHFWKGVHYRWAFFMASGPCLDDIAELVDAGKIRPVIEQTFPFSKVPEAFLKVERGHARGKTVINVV

| Target | log2 fold change [1] | log2 fold change [2] | log2 fold change [3] | log2 fold change [4] | log2 fold change (entinostat) | log2 fold change (vorinostat) | log2 fold change (citarinostat) | log2 fold change (silmitasertib) | log2 fold change [5] | log2 fold change [6] | log2 fold change (entospletinib) |
| --- | --- | --- | --- | --- | --- | --- | --- | --- | --- | --- | --- |
| RSL1D1 (UniProt O76021) | -0.001 | 0.207 | 0.339 | 0.188 | -0.133 | -0.016 | -0.105 | 0.329 | 0.409 | -0.265 | 0.01 |
| SKP1 (UniProt P63208) | 0.015 | 0.011 | 0.034 | 0.047 | 0.037 | 0.16 | -0.003 | 0 | 0.008 | 0.01 | 0.008 |
| RNF187 (UniProt Q5TA31) | 0.004 | -0.056 | -0.033 | 0.07 | -0.019 | 0.095 | 0.054 | 0.012 | -0.061 | 0.035 | 0.027 |
| RARS2 (UniProt Q5T160) | 0.042 | -0.035 | -0.182 | -0.043 | 0.03 | 0.029 | 0.048 | 0.006 | -0.022 | -0.053 | 0 |
| RAC1 (UniProt P63000) | 0.093 | 0.043 | 0.018 | 0.051 | 0.047 | 0.084 | -0.087 | -0.078 | 0.065 | 0.146 | 0.026 |
| RPS3 (UniProt P23396) | -0.006 | 0.05 | 0.117 | 0.033 | -0.055 | 0.015 | -0.035 | -0.008 | 0.029 | -0.145 | 0.063 |
| RBM33 (UniProt Q96EV2) | 0.019 | -0.055 | -0.024 | 0.003 | 0.027 | 0.037 | 0.042 | 0.038 | -0.003 | -0.046 | 0 |
| RPS14 (UniProt P62263) | 0.056 | 0.142 | 0.149 | 0.08 | -0.033 | -0.106 | -0.089 | -0.041 | 0.209 | -0.069 | 0.025 |
| RNPEP (UniProt Q9H4A4) | -0.001 | -0.093 | -0.086 | -0.027 | 0.042 | 0.033 | 0.018 | 0.031 | -0.017 | -0.033 | 0.004 |
| SCAF11 (UniProt Q99590) | 0.019 | 0.073 | 0.129 | -0.003 | -0.054 | 0.12 | -0.13 | -0.038 | 0.147 | -0.29 | 0.185 |
| RPS3A (UniProt P61247) | 0.01 | 0.084 | 0.164 | 0.035 | -0.04 | 0.041 | -0.071 | 0.017 | 0.088 | -0.131 | 0.082 |
| RTN4IP1 (UniProt Q8WWV3) | -0.057 | -0.218 | -0.085 | -0.024 | 0.009 | 0.111 | 0.316 | 0.069 | 0.079 | -0.198 | -0.003 |
| RIOK3 (UniProt O14730) | 0.047 | -0.005 | -0.061 | 0.015 | -0.005 | 0.043 | 0.036 | -0.011 | 0.057 | -0.046 | -0.001 |
| RDH11 (UniProt Q8TC12) | -0.118 | 0.061 | -0.049 | -0.165 | 0.055 | 0.05 | 0.092 | 0.061 | -0.087 | -0.041 | 0.082 |
| RANBP2 (UniProt P49792) | 0.063 | -0.05 | 0.01 | 0.005 | 0.009 | -0.034 | -0.037 | 0.001 | -0.049 | 0.019 | -0.009 |
| RPA3 (UniProt P35244) | 0.044 | 0.086 | -0.021 | 0.371 (active) | 0.102 | -0.005 | 0.1 | -0.007 | -0.164 | -0.071 | -0.02 |

From the supplement of paper PMC10849652
